According to PubChem BioAssay AID651742 (Broad Institute, 2012):
About 780 (14%) of roughly 5,600 compounds were called active. About 3% were inconclusive and are not listed. The list is a sample of the results. Values without a mark were called inactive.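 How the source made its calls: active means mean signal decrease across replicates above about 35% based on untreated-well scatter, with enough replicates individually passing (limit read from the data); inconclusive means no rule stated though some were filed; inactive means the rest.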

Assay: NIH3T3 cell viability loss – cherry-pick, single point, cytotoxicity control for T. cruzi proliferation inhibitor project, confirmation (AID 651742);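 further: 0% = median of neutral control wells and 100% = median of positive control wells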
Conditions: NIH/3T3 viability, CellTiter-Glo ATP luminescence, 90 h; at 8.35 µM; active compounds read high

Row | Structure (SMILES) | cytotoxicity (signal decrease)
1 | COc1ccc(NC(=O)Nc2ccc3c(c2)C(=O)N([C@H](C)CO)C[C@H](C)[C@H](CN(C)S(=O)(=O)c2ccc(Cl)cc2)OCCCC[C@H](C)O3)cc1 | -12.7%
2 | O=C(Nc1cc(F)ccc1F)N1CCCCN2[C@H](CO)[C@@H](c3ccc(-c4cncnc4)cc3)[C@H]2C1 | 15%
3 | C[C@@H]1CN([C@H](C)CO)C(=O)c2cc(C#CC3CCCCC3)cnc2O[C@@H]1CN(C)C(=O)NC1CCCC1 | 26.3%
4 | Cc1ccc(-c2ccc3c(c2)O[C@H](CN(C)C)[C@@H](C)CN([C@H](C)CO)S3(=O)=O)cc1 | -0.56%
5 | CC(C)CC#Cc1ccc2c(c1)O[C@H](CN(C)C(=O)C1CC1)[C@@H](C)CN([C@@H](C)CO)S2(=O)=O | 22.1%
6 | COc1ccc(S(=O)(=O)Nc2ccc3c(c2)C(=O)N([C@@H](C)CO)C[C@H](C)[C@H](CN(C)Cc2ccc(C(F)(F)F)cc2)O3)cc1 | 3.37%
7 | CC(C)NC(=O)Nc1ccc2c(c1)C(=O)N([C@@H](C)CO)C[C@H](C)[C@H](CN(C)S(=O)(=O)c1ccc(Cl)cc1)OCCCC[C@H](C)O2 | -22.1%
8 | C[C@@H]1CN([C@@H](C)CO)C(=O)c2cc(C#Cc3ccccc3)cnc2O[C@H]1CN(C)C(=O)c1ccccn1 | 15.5%
9 | COc1ccc(NC(=O)N(C)C[C@@H]2OCCCC[C@@H](C)Oc3ccc(NS(=O)(=O)c4ccc(Cl)cc4)cc3C(=O)N([C@H](C)CO)C[C@H]2C)cc1 | -38.7%
10 | CC(=O)N(C)C[C@H]1Oc2cc(C#CCN(C)C)ccc2S(=O)(=O)N([C@@H](C)CO)C[C@@H]1C | 4.99%
11 | Cc1ccc(S(=O)(=O)Nc2ccc3c(c2)C(=O)N([C@@H](C)CO)C[C@@H](C)[C@H](CN(C)C(=O)Nc2cccc4ccccc24)OCCCC[C@H](C)O3)cc1 | -10.9%
12 | C[C@@H]1CN([C@H](C)CO)C(=O)Cc2cc(NC(=O)c3ccncc3)ccc2O[C@H]1CN(C)Cc1ccc(-c2ccccc2)cc1 | 32.8%
13 | C[C@H]1CN([C@@H](C)CO)C(=O)c2cc(NC(=O)Nc3ccc4c(c3)OCO4)ccc2O[C@@H]1CN(C)Cc1ccc(Oc2ccccc2)cc1 | 16%
14 | COCCNC[C@@H]1[C@H](c2ccccc2)[C@H](CO)N1c1nc(C)c(C)s1 | -17.4%
15 | CCCN(C)C[C@H]1Oc2cc(C#CC3CCCC3)ccc2S(=O)(=O)N([C@H](C)CO)C[C@@H]1C | 26.3%
16 | C[C@H](CO)N1C[C@H](C)[C@@H](CN(C)Cc2ccc(C(F)(F)F)cc2)OCCCC[C@H](C)Oc2ccc(NC(=O)C3CCCCC3)cc2C1=O | 27.4%
17 | COc1ccccc1-c1ccc2c(c1)O[C@@H](CN(C)C)[C@H](C)CN([C@H](C)CO)S2(=O)=O | -9.91%
18 | C[C@H]1CN([C@@H](C)CO)C(=O)c2ccccc2-c2ccccc2CO[C@@H]1CN(C)S(=O)(=O)c1ccc(C(F)(F)F)cc1 | 38.8% (active)
19 | C[C@@H]1CN([C@@H](C)CO)C(=O)c2cc(NC(=O)Nc3cccc4ccccc34)ccc2O[C@H]1CN(C)Cc1ccc(Cl)c(Cl)c1 | 35.5% (active)
20 | CN1c2ccc(-c3ccccc3)cc2[C@@H]2[C@@H](CCN2C(=O)c2ccncc2)[C@@H]1CO | 5.49%

Row | Structure (SMILES) | cytotoxicity (signal decrease)
21 | Cc1ccc(S(=O)(=O)N(C)C[C@H]2OCCCC[C@H](C)Oc3ccc(NC(=O)Cc4ccccc4)cc3C(=O)N([C@@H](C)CO)C[C@@H]2C)cc1 | -1.37%
22 | COc1cccc(S(=O)(=O)N2CCCCN3[C@H](CO)[C@H](c4ccc(C#CC5CC5)cc4)[C@H]3C2)c1 | 24.2%
23 | COc1cccc(S(=O)(=O)N2CCCCN3[C@H](C2)[C@H](c2ccc(C#CC(C)C)cc2)[C@@H]3CO)c1 | 19.3%
24 | C[C@H](O)C#Cc1ccc([C@H]2[C@H]3CN(S(=O)(=O)Cc4ccccc4)CCCCN3[C@H]2CO)cc1 | 10.3%
25 | COc1cccc(S(=O)(=O)N2CCCCN3[C@H](CO)[C@H](c4ccc(-c5ccncc5)cc4)[C@H]3C2)c1 | 9.65%
26 | COc1ccc(S(=O)(=O)N(C)C[C@H]2OCCCC[C@H](C)Oc3ccc(NS(=O)(=O)c4ccc(F)cc4)cc3C(=O)N([C@@H](C)CO)C[C@@H]2C)cc1 | -16.9%
27 | C[C@H](CO)N1C[C@H](C)[C@@H](CN(C)Cc2ccc(-c3ccccc3)cc2)Oc2ccc(NC(=O)CCC(F)(F)F)cc2CC1=O | 32.2%
28 | CCCC#Cc1ccc([C@H]2[C@H](CO)N3CCCCN(C(=O)c4ccc5c(c4)OCO5)C[C@@H]23)cc1 | 35.2% (active)
29 | C[C@@H]1CCCCO[C@H](CN(C)C(=O)Nc2ccc(C(F)(F)F)cc2)[C@H](C)CN([C@H](C)CO)C(=O)c2cc(NC(=O)Nc3ccc(C(F)(F)F)cc3)ccc2O1 | -8.85%
30 | C[C@H]1CN([C@@H](C)CO)S(=O)(=O)c2ccc(C#Cc3cccc(F)c3)cc2O[C@@H]1CN(C)S(=O)(=O)c1cn(C)cn1 | 44.8% (active)
31 | CCc1cnc(N2[C@H](C#N)[C@H](c3ccc(C4=CCCC4)cc3)[C@@H]2CO)s1 | 9.56%
32 | C[C@@H]1CN([C@H](C)CO)C(=O)c2cc(/C=C/c3ccccc3)cnc2O[C@@H]1CN(C)Cc1ccncc1 | 0.61%
33 | O=C(Nc1cccc(F)c1)N1CCCCN2[C@H](CO)[C@H](c3ccc(C#CC4CC4)cc3)[C@@H]2C1 | 35.2% (active)
34 | C[C@@H]1CCCCO[C@H](CN(C)Cc2ccc(Cl)c(Cl)c2)[C@H](C)CN([C@@H](C)CO)C(=O)c2cc(NC(=O)C3CCCCC3)ccc2O1 | 12.1%
35 | CN(C)C(=O)c1ccc(-c2ccc([C@@H]3[C@H](CO)N4CCCCN(S(C)(=O)=O)C[C@@H]34)cc2)cc1 | 5.37%
36 | CCN(C[C@H]1[C@H](c2ccccc2)[C@H](CO)N1C(=O)C1CC1)C(=O)NC1CCCC1 | -12.5%
37 | C[C@@H](O)C#Cc1ccc([C@@H]2[C@H](CO)N3CCCCN(S(=O)(=O)c4ccccc4)C[C@@H]23)cc1 | 1.19%
38 | COc1ccc(-c2ccc([C@H]3[C@H]4CN(C(=O)c5ccc6c(c5)OCO6)CCCCN4[C@H]3CO)cc2)cc1 | 44.1% (active)
39 | C[C@H](CO)N1C[C@H](C)[C@@H](CN(C)C(=O)Nc2cc(F)ccc2F)Oc2cc(C#CC3CC3)ccc2S1(=O)=O | -4.87%
40 | C[C@@H]1CN([C@H](C)CO)C(=O)c2cccc(NC(=O)NC3CCCCC3)c2O[C@H]1CN(C)Cc1ccc(C(F)(F)F)cc1 | -8.62%

Row | Structure (SMILES) | cytotoxicity (signal decrease)
41 | O=C(CN1CCOCC1)N1CCCCN2[C@@H](CO)[C@H](c3ccc(-c4ccccc4)cc3)[C@@H]2C1 | 8.85%
42 | N#C[C@@H]1[C@@H](c2ccccc2)[C@@H](CO)N1C(=O)Cc1ccccc1 | 20.6%
43 | C[C@@H]1CN([C@@H](C)CO)S(=O)(=O)c2ccc(C#CCC3CCCC3)cc2O[C@H]1CN(C)C(=O)CC1CC1 | 15%
44 | COc1ccc(CN(C)C[C@H]2OCCCC[C@H](C)Oc3ccc(NC(=O)Nc4ccc5c(c4)OCO5)cc3C(=O)N([C@H](C)CO)C[C@@H]2C)cc1 | 45.5% (active)
45 | COc1ccc(S(=O)(=O)N2CCCCN3[C@H](C2)[C@H](c2ccc(C#CCC(C)C)cc2)[C@@H]3CO)cc1 | 20.8%
46 | CC(C)(O)C#Cc1ccc([C@@H]2[C@H](CO)N3CCCCN(C(=O)c4cccc(F)c4)C[C@@H]23)cc1 | -14.5%
47 | CC(C)CC#Cc1ccc2c(c1)O[C@H](CN(C)S(=O)(=O)c1cccc(F)c1)[C@@H](C)CN([C@@H](C)CO)S2(=O)=O | 14.5%
48 | C[C@@H]1CN([C@H](C)CO)C(=O)c2cc(NC(=O)Nc3ccc(F)cc3)ccc2O[C@@H](C)CCCCO[C@H]1CN(C)Cc1ccc(Cl)c(Cl)c1 | 40.8% (active)
49 | C[C@@H]1CCCCO[C@@H](CN(C)Cc2ccc(C(F)(F)F)cc2)[C@@H](C)CN([C@H](C)CO)C(=O)c2cc(NC(=O)Nc3ccccc3)ccc2O1 | -2.03%
50 | C[C@@H]1CN([C@H](C)CO)S(=O)(=O)c2ccc(C#CC3CCCC3)cc2O[C@@H]1CN(C)C(=O)Cc1ccncc1 | 4.33%
51 | O=C(C1CCCC1)N1CCCCN2[C@@H](CO)[C@H](c3ccc(-c4cccc(F)c4)cc3)[C@@H]2C1 | 25.5%
52 | C[C@H]1CCCCO[C@@H](CN(C)C(=O)NC2CCCCC2)[C@@H](C)CN([C@@H](C)CO)C(=O)c2cc(NS(=O)(=O)c3ccc(Cl)cc3)ccc2O1 | -16.4%
53 | CCS(=O)(=O)N1CCCCN2[C@@H](CO)[C@@H](c3ccc(-c4ccccc4)cc3)[C@@H]2C1 | 18.2%
54 | N#Cc1cccc(-c2ccc([C@H]3[C@H](CO)N4CCCCN(C(=O)Nc5cccc(F)c5)C[C@@H]34)cc2)c1 | 32.4%
55 | CCCC#Cc1ccc2c(c1)O[C@@H](CN(C)C(=O)c1ccccc1F)[C@H](C)CN([C@H](C)CO)S2(=O)=O | 19.4%
56 | CCC(=O)N1CCCCN2[C@H](C1)[C@@H](c1ccc(/C=C/c3ccccc3)cc1)[C@@H]2CO | 38.9% (active)
57 | Cc1ccccc1S(=O)(=O)N1CC[C@H]2[C@H](CO)Nc3ccc(-c4cccc(F)c4)cc3[C@H]21 | 52.4% (active)
58 | CCCNC(=O)N(C)C[C@@H]1Oc2ncc(C#Cc3ccccc3F)cc2C(=O)N([C@@H](C)CO)C[C@H]1C | -5.73%
59 | C[C@H]1CCCCO[C@H](CN(C)Cc2ccccc2)[C@@H](C)CN([C@@H](C)CO)C(=O)c2cc(NC(=O)NC3CCCCC3)ccc2O1 | 12.5%
60 | O=C(CN1CCOCC1)N1CCCCN2[C@@H](CO)[C@H](c3ccc(/C=C/c4ccccc4)cc3)[C@@H]2C1 | 32.3%
